Screening results (PubChem)
Hits are enriched below; roughly 0.98% of the tested compounds scored in any of these assays.
Keap1-Nrf2 PPI: inhibitors of human Keap1-Nrf2 protein-protein interaction; Q14145; Keap1 Kelch-Nrf2 peptide fluorescence polarization, 1536-well; inhibition, % at 9.4 µM; hit rate 0.15% among 340,000; in the data active = inhibition above about 12%; inconclusive = no clear call, values can overlap the other calls; inactive = below about 7.3%;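 note: human Keap1 Kelch domain with fluorescein labeled Nrf2 9mer peptide probe; 0% = neutral control wells and 100% = peptide positive control; higher means more block of Keap1 binding to Nrf2 peptide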
Target sequence (Q14145 whole entry, looked up, the tested form may be a part): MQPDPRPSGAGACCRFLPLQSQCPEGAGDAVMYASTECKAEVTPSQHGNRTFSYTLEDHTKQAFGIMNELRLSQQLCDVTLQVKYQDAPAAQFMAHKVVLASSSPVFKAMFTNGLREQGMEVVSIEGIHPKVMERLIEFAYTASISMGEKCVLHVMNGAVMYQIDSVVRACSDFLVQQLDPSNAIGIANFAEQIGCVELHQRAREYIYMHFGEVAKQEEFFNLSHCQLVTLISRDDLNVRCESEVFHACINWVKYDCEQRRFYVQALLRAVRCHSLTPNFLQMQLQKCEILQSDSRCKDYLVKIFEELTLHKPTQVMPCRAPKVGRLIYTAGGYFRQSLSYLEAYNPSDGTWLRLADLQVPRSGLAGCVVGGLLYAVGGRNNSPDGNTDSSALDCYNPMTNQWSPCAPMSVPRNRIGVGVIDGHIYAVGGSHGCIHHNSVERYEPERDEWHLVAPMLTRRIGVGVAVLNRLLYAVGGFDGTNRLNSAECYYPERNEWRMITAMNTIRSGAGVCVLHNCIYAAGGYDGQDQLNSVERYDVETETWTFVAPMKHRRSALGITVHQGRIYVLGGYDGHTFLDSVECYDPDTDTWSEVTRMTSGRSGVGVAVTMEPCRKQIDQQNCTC
C-LANA FP: blocks KSHV LANA C-terminal domain binding to DNA. MBP-C-LANA/FAM-LBS DNA binding, fluorescence polarization. inhibition, % at 9 µM. hit rate 0.078% among 340,000;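 active = highest replicate inhibition at or above 60% at 9 µM, even if other replicates fall short; inactive = all replicates below 60% inhibition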;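 note: 0% = neutral control wells and 100% = 4 µM acridine orange control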
Cardiac RTF inh: cardiac RTF calcium desensitization; P19429+P45379; AID 493244; inhibition, % at 7.15 µM; hit rate 0.12% among 340,000; IANBD-labeled cardiac RTF, Ca2+ fluorescence;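 active = inhibition above the mean inhibition of all tested compounds plus 3 SD, cut at about 17% in these data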;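 note: assay run at fixed EC70 calcium of 1.6 mM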
LANA-H2B inh: blocks KSHV LANA binding to histone H2A/H2B; cell-free LANA-H2A/H2B peptide, fluorescence polarization; hit rate 0.6% among 320,000; Q9QR71; inhibition, % (no concentration beside the values); in the data active = inhibition mostly above about 10%, no sharp cut-off; inactive = mostly below about 6.7%
cardiac RTF act: cardiac RTF calcium sensitization | P19429+P45379 | IANBD-labeled TnC RTF fluorescence at EC20 calcium; 0% EC20 calcium, 100% full calcium | activation, % at 7.2 µM | hit rate 0.24% among 340,000;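 active = activation above the mean over all tested compounds plus 3 SD, cut at about 30% in these data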;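 note: rise in fluorescence read as greater calcium sensitivity of cardiac thin filaments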
The depositor's hits bear a star; i = inactive; ? = inconclusive; nt = no result given; + = active, no number; ! = a repeat was not active.

SMILES | Keap1-Nrf2 PPI | C-LANA FP | Cardiac RTF inh | LANA-H2B inh | cardiac RTF act
CC1=C/C(=C\c2ccc(Br)o2)C(=O)O1 | -6 | 27 | -1 | -2 | 4
Cc1ccccc1NC(=O)CSc1n[nH]c(-c2ccco2)n1 | -7 | -1 | -18 | 16* | 4
CC(C)[C@H](NC(=O)OCc1ccccc1)C(=O)OCC(=O)N1C(C)CCCC1C (stereo not given in full) | -7 | 0 | -11 | nt | 0
O=c1[nH]nc(SCc2cc(Cl)ccc2Cl)c(=O)[nH]1 | -1 | -1 | -7 | -1 | -3
CC1C2(C)OC(=N)C(C#N)(C(C)O2)C1(C#N)C#N (stereo not given) | 8 | 30 | -13 | 4 | 17
COc1ccc2c(c1OC)C(=O)N(c1ccc(C)cc1)C2=O | -5 | 13 | 13 | 16* | 4
O=C(Cc1coc2cc(O)ccc12)N1CCN(S(=O)(=O)c2ccc(Br)cc2)CC1 | 2 | 0 | -4 | nt | -3
CN(C)C=Nc1nonc1-c1ccccc1 | -3 | 0 | -8 | -1 | 5
COc1ccc(OCC(=O)NCCCNC(=O)COc2ccc(OC)cc2)cc1 | -2 | -1 | -6 | 11* | -1
COC(=O)C(CCSC)NS(=O)(=O)c1ccc(Cl)cc1 (stereo not given) | 1 | 1 | -15 | -2 | 0
COc1ccccc1/C=C(\NC(=O)c1ccc(OC)c(OC)c1)C(=O)Nc1cccc([N+](=O)[O-])c1 | -7 | 0 | 3 | -3 | -6
O=C(/C=C/c1ccccc1)Nc1ncn[nH]1 | -6 | -3 | 4 | 14* | 3
Cc1ccc(NC(=O)CSC(C)c2nc3ccccc3c(=O)[nH]2)cc1 (stereo not given) | -3 | -1 | 4 | -5 | -1
COc1cc(C=NCC2OCCc3ccccc32)cc(OC)c1 (stereo not given) | 4 | 1 | 7 | 18* | -3
CN(C)c1ccc(/C=N/NC(=O)CNC(=O)c2ccc3c(c2)OCCO3)cc1 | -4 | -2 | 8 | 25* | -2
O=C(NC1CCC1)C1CCC(=O)N(Cc2cccc(F)c2)C1 (stereo not given) | 2 | 0 | 11 | 38* | -3
O=C1CN(C(=O)CN2CCCC2)C(c2ccccc2)c2cc(Br)ccc2N1 (stereo not given) | -9 | -1 | -14 | -2 | 0
COc1ccc(NC(=O)CN(c2ccc(OC)cc2)S(=O)(=O)c2ccc(OC)c(OC)c2)cc1 | 1 | 0 | -2 | -4 | 3
O=S(=O)(NCCCCCNS(=O)(=O)c1ccccc1)c1ccccc1 | -3 | -3 | -2 | 16*! | -6
COc1cccc(N(CC(=O)NCC2CCCO2)C(=O)CCC(=O)Nc2nccs2)c1 (stereo not given) | 1 | 1 | 2 | 29* | -5
O=C(O)c1ccccc1-c1ccc(/C=C/c2cc(C(F)(F)F)[nH]c(=O)n2)o1 | -234 | 8 | i | nt | 727*
Cc1ccc(NC(=O)CSc2cn[nH]n2)cc1 | -4 | 0 | -8 | 1 | -2
COc1ccc(C(=N/O)/C(=N/O)c2ccc(OC)cc2)cc1 | 4 | 3 | 2 | -6 | -3
COc1ccc(CNC2CCCc3ccccc32)cc1OC (stereo not given) | -5 | 1 | -17 | 31* | 10
NC(=O)NC(=O)COC(=O)c1cccc(NS(=O)(=O)/C=C/c2ccccc2)c1 | -2 | 2 | -4 | -1 | 38*
SMILES | Keap1-Nrf2 PPI | C-LANA FP | Cardiac RTF inh | LANA-H2B inh | cardiac RTF act
C[C@H]1c2cccc(O)c2C(O)=C2C(=O)[C@]3(O)C(O)=C(C(N)=O)C(=O)[C@@H](N(C)C)[C@@H]3[C@@H](O)[C@@H]21 | 2 | 3 | 14 | 1 | -5
O=C(O)c1cc(NC(=O)c2ccccc2F)cc(NC(=O)c2ccccc2F)c1 | 2 | -1 | 0 | 4 | -2
COc1cc(/C=C/C(=O)OCC(=O)NC(=O)NC(C)C)ccc1OCC#N | 2 | 0 | -7 | -3 | -2
COc1cccc(NC(=O)Cn2c3ccccc3c3nc4n(c(=O)c32)CCCS4)c1 | 4 | -1 | -7 | 2 | 5
CN(C)CCNC(=O)C1CC(=O)N(c2ccc(F)c(Cl)c2)C1 (stereo not given) | 3 | 0 | -4 | 94* | -4
Cc1c(N)cccc1[N+](=O)[O-] | 0 | 0 | 1 | -7 | 2
O=c1cc(-c2ccccc2Cl)oc2cccc(O)c12 | -7 | 0 | 2 | 6 | 5
CCOc1ccc(-c2c(C(=O)N/N=C/c3cccc(Br)c3)nnn2-c2nonc2N)cc1 | 3 | 1 | -7 | 20* | -1
CCOC(=O)C1=C(COC(=O)c2ccc3ccccc3c2O)NC(=O)NC1C (stereo not given) | 3 | 13 | -34 | 4 | 35*
CCCC1=C(C(=O)OCC)C(c2ccc(N(C)C)cc2)n2ncnc2N1 (stereo not given) | -2 | -1 | -7 | -4 | 1
Cc1cc(NC(=S)NC(=O)c2ccco2)c2ccccc2n1 | -6 | -1 | 5 | 17* | -2
CC[C@H]1c2[nH]c3ccccc3c2C[C@H]2C(=O)N(c3ccc(F)cc3)C(=O)N21 | -5 | -1 | -7 | + | -3
S=C(NCc1cccs1)Nc1cc(Cl)cc(Cl)c1 | -5 | -1 | 9 | 21* | -1
CCOC(=O)C1CCCN(c2c(NCCCN(CC)c3ccccc3)c(=O)c2=O)C1 (stereo not given) | 5 | 0 | -6 | 17* | 5
CCOc1ccccc1NC(=O)COC(=O)c1ccc2ccccc2n1 | -2 | -2 | 0 | 111* | 1
O=C(CS(=O)c1cccc(C(F)(F)F)c1)Nc1ccccc1Cl (stereo not given) | 0 | 3 | -9 | -1 | -5
COc1ccc(C(CNC(=O)c2cc(S(=O)(=O)N3CCN(c4ccccc4)CC3)ccc2Cl)N(C)C)cc1 (stereo not given) | -5 | 2 | -2 | -2 | 0
CCOC(=O)c1sc2nc3c(SCC(=O)O)cc(C(=O)c4cc(F)ccc4O)cn3c(=O)c2c1C | 0 | 0 | -2 | 22* | -22
CCNC(=O)C1CC(=O)N(Cc2ccc3c(c2)OCO3)C(=Nc2ccc(OCC)cc2)S1 (stereo not given) | -6 | -1 | -5 | 63* | 2
CC(=O)c1cccc(NC(=S)NCCCCc2ccccc2)c1 | -1 | -2 | -12 | -1 | 4
COc1cc(NC(=O)C2CCN(S(=O)(=O)c3cccs3)CC2)cc(OC)c1 | -7 | -2 | -1 | -2 | 0
Cc1cccc(NS(=O)(=O)c2ccc3c(c2)Cc2cc(S(=O)(=O)Nc4cccc(C)c4C)ccc2-3)c1C | -6 | 0 | -20 | 1 | 2
CC(=O)c1cccc(OC(=O)C2=CC=CN3CCS(=O)(=O)N=C23)c1 | -5 | -2 | -4 | 47* | -6
CC(C)C(=O)NC(c1ccc(N(C)C)cc1)c1c(O)ccc2ccccc12 (stereo not given) | -4 | -2 | -23 | 27* | 5
CCCCNC(=O)C1c2cc(OC)c(OC)cc2C(=O)N(C)C1c1ccc(OC)cc1 (stereo not given) | 0 | -1 | -6 | -3 | -1
Cc1nc(SCC(=O)N2CCCCCC2)c2c(=O)n(C)c(=O)n(CC(C)C)c2n1 | -2 | 0 | -18 | nt | 2
